Paper PMC7862700, “An all-to-all approach to the identification of sequence-specific readers for epigenetic DNA modifications on cytosine”

Experiments:
Assay in all cases: DAPPL (digital affinity profiling via proximity ligation, sequencing); 10 mM Tris-HCl pH 7.5, 50 mM NaCl, 1 mM DTT, 4% glycerol, room temperature, 30 min; GST-TFs on glutathione beads, 16-mer random dsDNA library, 0.1% formaldehyde crosslink after washing; high values mean tight binding
FLI1 = biological target: T1, FLI1 (Homo sapiens, UniProt Q01543 1-452); details: protein: recombinant; tags: N-terminal GST; dsDNA, one strand shown
T1 sequence: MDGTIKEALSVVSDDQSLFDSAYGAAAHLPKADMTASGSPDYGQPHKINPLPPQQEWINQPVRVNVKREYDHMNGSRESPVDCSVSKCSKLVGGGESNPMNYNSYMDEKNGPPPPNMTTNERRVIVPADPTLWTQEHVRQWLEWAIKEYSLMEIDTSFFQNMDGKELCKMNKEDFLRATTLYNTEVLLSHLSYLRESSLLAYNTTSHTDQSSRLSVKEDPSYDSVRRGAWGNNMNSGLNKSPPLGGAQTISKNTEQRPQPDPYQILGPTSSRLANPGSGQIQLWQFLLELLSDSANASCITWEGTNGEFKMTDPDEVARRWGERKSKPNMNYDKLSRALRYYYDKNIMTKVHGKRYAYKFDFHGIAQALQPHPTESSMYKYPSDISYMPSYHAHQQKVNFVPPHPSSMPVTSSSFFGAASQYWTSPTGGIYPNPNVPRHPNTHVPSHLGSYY
In short: (§1)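 GST fusions of human transcription factors were expressed in yeast and captured with glutathione beads. Once given DNA barcodes and pooled alongside a tag-only sample, they were incubated for 30 min at room temperature with 200 nmole of a random double-stranded 16-mer DNA library in Tris/NaCl/DTT/glycerol buffer, then washed, crosslinked (0.1% formaldehyde), proximity-ligated, PCR-amplified and sequenced on an Illumina NextSeq500. The binding signal of each hexamer is its read frequency for a factor divided by its frequency for the tag-only sample.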

ELK1 = biological target: T2, ELK1 (Homo sapiens, UniProt P19419 1-428); details: protein: recombinant; tags: N-terminal GST; dsDNA, one strand shown
T2 sequence: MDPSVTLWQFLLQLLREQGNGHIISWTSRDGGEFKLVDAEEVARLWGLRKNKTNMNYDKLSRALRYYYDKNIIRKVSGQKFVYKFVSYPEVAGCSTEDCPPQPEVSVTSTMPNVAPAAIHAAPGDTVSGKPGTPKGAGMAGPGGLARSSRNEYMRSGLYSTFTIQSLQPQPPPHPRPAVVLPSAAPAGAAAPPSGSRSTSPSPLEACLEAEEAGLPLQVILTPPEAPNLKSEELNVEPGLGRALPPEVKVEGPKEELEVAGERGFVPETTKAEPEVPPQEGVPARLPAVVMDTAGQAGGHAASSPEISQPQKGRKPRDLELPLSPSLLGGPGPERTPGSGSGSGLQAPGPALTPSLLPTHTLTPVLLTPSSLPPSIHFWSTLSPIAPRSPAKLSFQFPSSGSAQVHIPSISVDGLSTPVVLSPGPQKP
In short: as §1

GABPA = biological target: T3, GABPA (Homo sapiens, UniProt Q06546 1-454); details: protein: recombinant; tags: N-terminal GST; dsDNA, one strand shown
T3 sequence: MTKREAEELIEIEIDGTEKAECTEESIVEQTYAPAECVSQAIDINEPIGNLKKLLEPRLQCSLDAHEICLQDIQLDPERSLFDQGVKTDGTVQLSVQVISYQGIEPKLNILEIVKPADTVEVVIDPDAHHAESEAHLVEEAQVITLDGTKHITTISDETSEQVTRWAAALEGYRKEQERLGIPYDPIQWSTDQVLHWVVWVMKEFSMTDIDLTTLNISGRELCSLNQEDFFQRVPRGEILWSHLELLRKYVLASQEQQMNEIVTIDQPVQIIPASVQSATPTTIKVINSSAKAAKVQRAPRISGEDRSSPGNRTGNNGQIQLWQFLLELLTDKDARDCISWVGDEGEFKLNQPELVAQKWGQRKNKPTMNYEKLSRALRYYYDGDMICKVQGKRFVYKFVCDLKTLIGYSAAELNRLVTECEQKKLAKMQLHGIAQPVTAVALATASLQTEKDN
In short: as §1

ERG = biological target: T4, ERG (Homo sapiens, UniProt P11308 1-479); details: protein: recombinant; tags: N-terminal GST; dsDNA, one strand shown
T4 sequence: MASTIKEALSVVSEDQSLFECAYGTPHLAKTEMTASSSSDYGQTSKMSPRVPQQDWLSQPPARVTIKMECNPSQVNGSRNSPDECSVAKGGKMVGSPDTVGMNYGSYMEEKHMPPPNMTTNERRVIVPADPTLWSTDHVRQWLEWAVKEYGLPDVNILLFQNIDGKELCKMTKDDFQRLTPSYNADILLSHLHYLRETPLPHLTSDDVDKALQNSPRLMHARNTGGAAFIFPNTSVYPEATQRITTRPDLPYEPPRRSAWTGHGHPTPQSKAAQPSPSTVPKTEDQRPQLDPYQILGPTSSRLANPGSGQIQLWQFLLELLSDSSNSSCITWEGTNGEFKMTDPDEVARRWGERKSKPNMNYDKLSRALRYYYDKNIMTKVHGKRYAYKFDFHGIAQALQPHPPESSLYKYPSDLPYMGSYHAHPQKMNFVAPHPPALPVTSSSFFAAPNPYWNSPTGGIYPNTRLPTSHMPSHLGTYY
In short: as §1

ELF1 = ELF1 (Homo sapiens, UniProt P32519 1-619); details: protein: recombinant; tags: N-terminal GST; dsDNA, one strand shown
Chain of ELF1 (P32519 whole entry): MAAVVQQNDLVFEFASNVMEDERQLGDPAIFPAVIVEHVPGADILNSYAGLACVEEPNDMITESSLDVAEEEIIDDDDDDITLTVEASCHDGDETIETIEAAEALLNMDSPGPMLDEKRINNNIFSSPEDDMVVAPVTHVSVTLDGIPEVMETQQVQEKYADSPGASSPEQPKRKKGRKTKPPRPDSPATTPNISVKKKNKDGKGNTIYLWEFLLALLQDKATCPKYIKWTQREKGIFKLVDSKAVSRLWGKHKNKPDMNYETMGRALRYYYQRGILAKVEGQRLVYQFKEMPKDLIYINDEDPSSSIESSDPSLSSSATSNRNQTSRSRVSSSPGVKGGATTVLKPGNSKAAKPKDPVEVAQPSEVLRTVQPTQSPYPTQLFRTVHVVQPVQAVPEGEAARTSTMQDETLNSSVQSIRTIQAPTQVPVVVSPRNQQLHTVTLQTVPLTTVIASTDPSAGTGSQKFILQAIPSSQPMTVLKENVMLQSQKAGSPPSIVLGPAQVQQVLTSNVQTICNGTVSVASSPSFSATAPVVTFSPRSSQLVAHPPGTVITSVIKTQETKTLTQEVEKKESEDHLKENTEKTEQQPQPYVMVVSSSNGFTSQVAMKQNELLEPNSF
In short: as §1

EHF = biological target: T5, EHF (Homo sapiens, UniProt Q9NZC4 1-300); details: protein: recombinant; tags: N-terminal GST; dsDNA, one strand shown
T5 sequence: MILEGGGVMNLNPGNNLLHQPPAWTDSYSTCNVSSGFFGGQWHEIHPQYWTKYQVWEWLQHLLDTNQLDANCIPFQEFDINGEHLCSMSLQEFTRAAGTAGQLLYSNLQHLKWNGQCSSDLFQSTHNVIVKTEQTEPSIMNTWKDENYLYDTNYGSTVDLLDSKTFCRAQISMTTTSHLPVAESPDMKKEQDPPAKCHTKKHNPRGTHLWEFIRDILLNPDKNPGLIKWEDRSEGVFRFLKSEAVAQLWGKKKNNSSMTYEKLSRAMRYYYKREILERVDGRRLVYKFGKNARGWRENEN
In short: as §1

SPI1 = SPI1 (Homo sapiens, UniProt P17947 1-270); details: protein: recombinant; tags: N-terminal GST; dsDNA, one strand shown
In short: as §1

SPIB = SPIB (Homo sapiens, UniProt Q01892 1-262); details: protein: recombinant; tags: N-terminal GST; dsDNA, one strand shown
Chain of SPIB (Q01892 whole entry): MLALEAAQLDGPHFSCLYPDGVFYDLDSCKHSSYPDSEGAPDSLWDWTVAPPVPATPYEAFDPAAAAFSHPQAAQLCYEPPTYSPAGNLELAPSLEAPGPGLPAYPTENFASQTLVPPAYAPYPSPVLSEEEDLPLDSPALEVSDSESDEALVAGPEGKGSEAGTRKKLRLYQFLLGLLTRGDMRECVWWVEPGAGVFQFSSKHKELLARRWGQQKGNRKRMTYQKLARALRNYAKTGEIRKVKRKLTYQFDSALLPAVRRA
In short: as §1

ELK3 = biological target: T6, ELK3 (Homo sapiens, UniProt P41970 1-407); details: protein: recombinant; tags: N-terminal GST; dsDNA, one strand shown
T6 sequence: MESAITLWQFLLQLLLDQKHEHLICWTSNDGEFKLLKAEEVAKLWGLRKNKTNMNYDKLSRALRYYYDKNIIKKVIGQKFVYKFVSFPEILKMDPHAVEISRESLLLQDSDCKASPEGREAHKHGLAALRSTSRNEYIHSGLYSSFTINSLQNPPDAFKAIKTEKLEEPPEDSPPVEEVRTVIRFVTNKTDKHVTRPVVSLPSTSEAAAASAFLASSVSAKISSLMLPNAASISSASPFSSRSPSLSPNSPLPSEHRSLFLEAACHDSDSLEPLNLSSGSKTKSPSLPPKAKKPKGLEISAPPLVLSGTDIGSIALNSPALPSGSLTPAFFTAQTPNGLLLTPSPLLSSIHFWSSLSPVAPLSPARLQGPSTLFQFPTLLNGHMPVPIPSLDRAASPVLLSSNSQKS
In short: as §1

FEV = biological target: T7, FEV (Homo sapiens, UniProt Q99581 1-238); details: protein: recombinant; tags: N-terminal GST; dsDNA, one strand shown
T7 sequence: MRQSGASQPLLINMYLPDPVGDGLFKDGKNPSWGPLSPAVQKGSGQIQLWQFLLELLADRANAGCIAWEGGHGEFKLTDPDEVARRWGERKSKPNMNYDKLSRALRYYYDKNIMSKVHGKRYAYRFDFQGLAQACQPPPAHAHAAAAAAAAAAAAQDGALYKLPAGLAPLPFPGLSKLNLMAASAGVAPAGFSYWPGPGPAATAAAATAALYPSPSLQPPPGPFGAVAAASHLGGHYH
In short: as §1

ETV5 = ETV5 (Homo sapiens, UniProt P41161 1-510); details: protein: recombinant; tags: N-terminal GST; dsDNA, one strand shown
Chain of ETV5 (P41161 whole entry): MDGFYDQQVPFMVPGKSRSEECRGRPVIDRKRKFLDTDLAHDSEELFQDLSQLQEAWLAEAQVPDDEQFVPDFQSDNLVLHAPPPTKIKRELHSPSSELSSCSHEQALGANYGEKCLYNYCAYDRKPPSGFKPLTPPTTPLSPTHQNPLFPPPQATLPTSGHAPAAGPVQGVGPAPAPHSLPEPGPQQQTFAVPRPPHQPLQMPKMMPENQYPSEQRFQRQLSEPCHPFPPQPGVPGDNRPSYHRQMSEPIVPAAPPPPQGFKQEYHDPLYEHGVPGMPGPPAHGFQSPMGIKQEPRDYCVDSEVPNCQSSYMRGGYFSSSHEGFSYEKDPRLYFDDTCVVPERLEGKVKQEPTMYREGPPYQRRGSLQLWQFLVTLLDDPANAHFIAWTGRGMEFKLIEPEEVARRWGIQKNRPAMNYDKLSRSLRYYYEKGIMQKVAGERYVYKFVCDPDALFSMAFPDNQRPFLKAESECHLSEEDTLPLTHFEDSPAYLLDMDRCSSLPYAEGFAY
In short: as §1

HSF1 = HSF1 (Homo sapiens, UniProt Q00613 1-529); details: protein: recombinant; tags: N-terminal GST; chain copies: 3; dsDNA, one strand shown
Chain of HSF1 (Q00613 whole entry): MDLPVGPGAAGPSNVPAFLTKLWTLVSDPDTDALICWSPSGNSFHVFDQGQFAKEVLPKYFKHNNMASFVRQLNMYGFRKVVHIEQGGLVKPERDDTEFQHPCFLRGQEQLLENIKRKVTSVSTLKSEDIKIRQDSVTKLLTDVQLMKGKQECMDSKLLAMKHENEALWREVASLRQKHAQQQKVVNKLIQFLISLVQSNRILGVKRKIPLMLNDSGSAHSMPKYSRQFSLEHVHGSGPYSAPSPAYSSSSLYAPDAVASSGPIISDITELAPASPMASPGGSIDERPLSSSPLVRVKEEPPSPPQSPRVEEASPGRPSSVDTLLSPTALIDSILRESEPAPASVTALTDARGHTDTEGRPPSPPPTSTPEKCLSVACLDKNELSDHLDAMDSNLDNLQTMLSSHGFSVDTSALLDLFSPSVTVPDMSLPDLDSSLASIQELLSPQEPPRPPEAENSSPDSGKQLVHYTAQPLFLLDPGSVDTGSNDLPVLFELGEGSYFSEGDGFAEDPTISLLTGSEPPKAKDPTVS
In short: as §1

SPIC = biological target: T8, SPIC (Homo sapiens, UniProt Q8N5J4 1-248); details: protein: recombinant; tags: N-terminal GST; dsDNA, one strand shown
T8 sequence: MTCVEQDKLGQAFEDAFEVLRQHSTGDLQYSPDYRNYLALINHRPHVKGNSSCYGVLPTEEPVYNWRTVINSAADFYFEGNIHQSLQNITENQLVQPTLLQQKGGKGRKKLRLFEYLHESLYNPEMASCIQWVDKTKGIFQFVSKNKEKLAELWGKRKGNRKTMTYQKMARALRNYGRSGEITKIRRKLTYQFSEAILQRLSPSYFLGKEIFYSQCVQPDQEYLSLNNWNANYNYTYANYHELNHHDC
In short: as §1

ELF4 = ELF4 (Homo sapiens, UniProt Q99607 1-663); details: protein: recombinant; tags: N-terminal GST; dsDNA, one strand shown
Chain of ELF4 (Q99607 whole entry): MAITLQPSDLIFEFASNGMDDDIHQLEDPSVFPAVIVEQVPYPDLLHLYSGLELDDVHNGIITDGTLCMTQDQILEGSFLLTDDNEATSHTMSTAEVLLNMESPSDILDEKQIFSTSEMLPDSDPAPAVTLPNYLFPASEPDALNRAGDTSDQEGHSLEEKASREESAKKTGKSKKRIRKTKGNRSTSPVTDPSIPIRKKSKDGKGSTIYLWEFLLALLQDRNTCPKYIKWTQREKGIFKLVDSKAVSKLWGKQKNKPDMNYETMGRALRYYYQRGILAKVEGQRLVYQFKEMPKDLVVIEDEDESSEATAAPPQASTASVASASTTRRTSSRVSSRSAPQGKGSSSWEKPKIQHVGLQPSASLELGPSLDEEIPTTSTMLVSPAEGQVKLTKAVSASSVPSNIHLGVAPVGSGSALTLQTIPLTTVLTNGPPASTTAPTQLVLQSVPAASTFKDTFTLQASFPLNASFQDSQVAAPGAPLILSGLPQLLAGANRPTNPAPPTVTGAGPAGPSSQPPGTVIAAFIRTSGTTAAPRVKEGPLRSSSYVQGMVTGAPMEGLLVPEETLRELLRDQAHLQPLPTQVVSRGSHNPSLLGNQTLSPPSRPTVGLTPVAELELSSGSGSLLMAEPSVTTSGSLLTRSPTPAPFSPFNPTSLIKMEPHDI
In short: as §1

ELK4 = biological target: T9, ELK4 (Homo sapiens, UniProt P28324-2 1-405); details: protein: recombinant; tags: N-terminal GST; dsDNA, one strand shown
T9 sequence: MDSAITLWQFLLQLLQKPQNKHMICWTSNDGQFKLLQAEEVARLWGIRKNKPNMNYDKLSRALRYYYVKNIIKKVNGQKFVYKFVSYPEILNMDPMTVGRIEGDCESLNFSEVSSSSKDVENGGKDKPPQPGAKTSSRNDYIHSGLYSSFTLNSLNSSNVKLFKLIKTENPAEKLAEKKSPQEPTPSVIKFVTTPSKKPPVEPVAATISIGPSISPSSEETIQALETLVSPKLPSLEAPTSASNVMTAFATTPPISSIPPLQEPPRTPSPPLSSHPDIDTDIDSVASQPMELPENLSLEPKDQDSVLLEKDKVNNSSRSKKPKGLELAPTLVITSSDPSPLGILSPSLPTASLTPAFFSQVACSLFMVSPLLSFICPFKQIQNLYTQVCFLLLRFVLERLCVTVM
In short: as §1

ETV2 = biological target: T10, ETV2 (Homo sapiens, UniProt O00321 1-342); details: protein: recombinant; tags: N-terminal GST; dsDNA, one strand shown
T10 sequence: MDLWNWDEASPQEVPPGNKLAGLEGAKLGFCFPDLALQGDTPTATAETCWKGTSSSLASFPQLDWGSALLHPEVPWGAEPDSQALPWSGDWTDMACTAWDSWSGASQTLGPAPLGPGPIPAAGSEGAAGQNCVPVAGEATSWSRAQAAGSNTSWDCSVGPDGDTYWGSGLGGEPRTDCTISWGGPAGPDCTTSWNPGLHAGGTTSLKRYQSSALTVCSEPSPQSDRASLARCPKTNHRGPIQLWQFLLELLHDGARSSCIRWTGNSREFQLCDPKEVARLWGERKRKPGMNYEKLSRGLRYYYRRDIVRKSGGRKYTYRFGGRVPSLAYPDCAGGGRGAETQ
In short: as §1

ELF3 = biological target: T11, ELF3 (Homo sapiens, UniProt P78545 1-371); details: protein: recombinant; tags: N-terminal GST; dsDNA, one strand shown
T11 sequence: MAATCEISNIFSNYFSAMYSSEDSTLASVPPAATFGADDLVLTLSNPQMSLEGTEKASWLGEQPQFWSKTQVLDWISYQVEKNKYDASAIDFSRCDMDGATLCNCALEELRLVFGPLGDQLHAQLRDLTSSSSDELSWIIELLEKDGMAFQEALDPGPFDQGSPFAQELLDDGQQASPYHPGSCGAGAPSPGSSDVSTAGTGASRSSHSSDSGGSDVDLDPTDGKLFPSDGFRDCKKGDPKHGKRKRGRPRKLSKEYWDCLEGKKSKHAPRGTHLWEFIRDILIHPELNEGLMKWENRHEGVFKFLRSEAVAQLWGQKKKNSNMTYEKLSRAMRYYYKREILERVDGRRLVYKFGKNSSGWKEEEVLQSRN
In short: as §1

CRX = CRX (Homo sapiens, UniProt O43186 1-299); details: protein: recombinant; tags: N-terminal GST; dsDNA, one strand shown
Chain of CRX (O43186 whole entry): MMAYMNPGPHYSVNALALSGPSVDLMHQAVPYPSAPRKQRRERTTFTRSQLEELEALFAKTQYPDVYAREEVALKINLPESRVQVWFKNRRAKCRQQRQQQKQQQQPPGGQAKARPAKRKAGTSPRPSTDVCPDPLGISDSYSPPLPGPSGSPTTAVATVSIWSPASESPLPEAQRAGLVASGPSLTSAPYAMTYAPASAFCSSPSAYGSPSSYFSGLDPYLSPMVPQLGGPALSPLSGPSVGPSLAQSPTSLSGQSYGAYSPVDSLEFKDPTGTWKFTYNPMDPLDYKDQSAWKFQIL
In short: as §1

ETV1 = ETV1 (Homo sapiens, UniProt P50549 1-477); details: protein: recombinant; tags: N-terminal GST; dsDNA, one strand shown
Chain of ETV1 (P50549 whole entry): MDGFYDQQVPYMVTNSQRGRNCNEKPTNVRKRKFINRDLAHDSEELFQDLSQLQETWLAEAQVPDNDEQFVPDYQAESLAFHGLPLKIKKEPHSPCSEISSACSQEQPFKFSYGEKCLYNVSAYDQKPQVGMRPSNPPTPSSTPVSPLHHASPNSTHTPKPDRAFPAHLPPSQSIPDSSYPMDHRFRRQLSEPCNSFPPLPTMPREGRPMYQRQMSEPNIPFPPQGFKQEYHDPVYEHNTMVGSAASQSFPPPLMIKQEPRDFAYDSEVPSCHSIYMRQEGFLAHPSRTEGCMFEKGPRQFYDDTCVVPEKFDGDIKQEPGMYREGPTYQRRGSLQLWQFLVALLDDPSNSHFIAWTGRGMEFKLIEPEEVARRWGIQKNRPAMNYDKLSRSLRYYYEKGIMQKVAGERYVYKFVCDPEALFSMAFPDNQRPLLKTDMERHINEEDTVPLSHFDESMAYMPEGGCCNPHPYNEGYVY
In short: as §1

Sequence: AATTTG
- binding signal (FLI1): 1.35 fold enrichment (6-mer frequency, TF over GST control)
- binding signal (ELK1): 1.22 fold enrichment (6-mer frequency, TF over GST control)
- binding signal (GABPA): 1.33 fold enrichment (6-mer frequency, TF over GST control)
- binding signal (ERG): 1.26 fold enrichment (6-mer frequency, TF over GST control)
- binding signal (ELF1): 1.26 fold enrichment (6-mer frequency, TF over GST control)
- binding signal (EHF): 1.23 fold enrichment (6-mer frequency, TF over GST control)
- binding signal (SPI1): 1.33 fold enrichment (6-mer frequency, TF over GST control)
- binding signal (SPIB): 1.34 fold enrichment (6-mer frequency, TF over GST control)
- binding signal (ELK3): 1.12 fold enrichment (6-mer frequency, TF over GST control)
- binding signal (FEV): 1.39 fold enrichment (6-mer frequency, TF over GST control)
- binding signal (ETV5): 1.25 fold enrichment (6-mer frequency, TF over GST control)
- binding signal (HSF1): 1.26 fold enrichment (6-mer frequency, TF over GST control)
- binding signal (SPIC): 1.41 fold enrichment (6-mer frequency, TF over GST control)
- binding signal (ELF4): 1.26 fold enrichment (6-mer frequency, TF over GST control)
- binding signal (ELK4): 1.34 fold enrichment (6-mer frequency, TF over GST control)
- binding signal (ETV2): 1.16 fold enrichment (6-mer frequency, TF over GST control)
- binding signal (ELF3): 1.32 fold enrichment (6-mer frequency, TF over GST control)
- binding signal (CRX): 1.33 fold enrichment (6-mer frequency, TF over GST control)
- binding signal (ETV1): 1.28 fold enrichment (6-mer frequency, TF over GST control)
